IL2 activator – IL-2 activation | 0.065% of 360,000 active | AID 652025 | IL-2 activation reporter assay, cell-based qHTS; stimulated with anti-CD3/CD4/CD28 beads; in transgenic mouse T cells | activation, % (series mostly up to about 46 µM); in the data active means activation above about 50%; inconclusive means mostly about 30% to 49%
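Unstimulated transgenic mouse T cells; 60-min compound exposure; bead-based TCR/CD4/CD28 stimulation; 18 h culture, 37 degrees C; dual fluorescence (EGFP, DsRed) plate cytometry.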
PTHR1 agonist – PTHR1 (human) receptor agonism | Q03431 | HEK293 GP2 PTHR1 cells, GloSensor cAMP luminescence, 1 h | Potency, µM (top dose mostly 115 µM), usual class: activators | 0.075% of 410,000 active | AID 743266; further: nearly all actives have a fitted effect of over 55% in size
Target sequence (Q03431 whole entry, looked up): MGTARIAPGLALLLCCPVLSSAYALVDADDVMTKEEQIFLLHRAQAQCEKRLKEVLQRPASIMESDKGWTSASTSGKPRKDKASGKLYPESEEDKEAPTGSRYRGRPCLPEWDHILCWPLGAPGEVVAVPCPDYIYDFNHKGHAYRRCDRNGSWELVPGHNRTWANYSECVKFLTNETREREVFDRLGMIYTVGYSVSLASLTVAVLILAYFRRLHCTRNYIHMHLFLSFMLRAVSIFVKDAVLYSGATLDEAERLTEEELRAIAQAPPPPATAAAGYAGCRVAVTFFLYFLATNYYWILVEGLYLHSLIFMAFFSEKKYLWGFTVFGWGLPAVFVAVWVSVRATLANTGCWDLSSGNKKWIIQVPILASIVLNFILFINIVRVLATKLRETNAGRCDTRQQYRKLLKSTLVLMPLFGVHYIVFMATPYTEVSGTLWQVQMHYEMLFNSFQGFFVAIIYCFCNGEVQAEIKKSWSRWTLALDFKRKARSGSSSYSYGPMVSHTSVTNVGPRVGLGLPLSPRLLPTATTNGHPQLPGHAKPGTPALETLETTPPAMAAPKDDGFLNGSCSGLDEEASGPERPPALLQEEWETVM
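HEK-293-derived GP2 cells expressing PTHR1 and a GloSensor cAMP reporter, 3,000/well, plated overnight, given luciferin plus IBMX (each 0.5 mM as added) for 1 h at 37 °C, then compound for 1 h at 37 °C. Luminescence was read after 15 min at room temperature.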
Chronic BCR inh – chronic active BCR signaling inhibition | Potency, µM (titrated, usually from 46.1 µM), most hits filed as inhibitors | 0.05% of 340,000 active | ABC-DLBCL IkBa-CBG/CBR reporter, luminescence ratio, 4 h; active means well fitted inhibition curve with a large enough effect in the signal ratio, with a control signal flat, not every such curve was filed as active; inconclusive means small, poorly fitted or top-dose-only effect, or effect the other way, or a change in a side signal; the % refers to the signal ratio
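Compounds up to 46 uM were incubated four hours with TMD8 cells whose green CBG68 luciferase is fused to IkappaBalpha; red CBR luminescence normalised the signal, and concentration-effect curves were fitted to fusion, red and ratio data.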
TCR activator – activates T cell receptor signaling; primary human leukocytes, anti-CD3, IL-2 HTRF, 48 h; Potency, µM (doses to about 9.22 µM), actives largely listed as activators; 330,000 tested, under 10 active
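IL-2 release read by HTRF sandwich (Eu cryptate donor, d2 acceptor, 665 nm emission) after 48 hr exposure of primary human leukocytes to compound together with anti-CD3 beads in the absence of co-stimulatory signals.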
Mito fusion act – blocks mitochondrial division or promotes mitochondrial fusion. S. cerevisiae fusion-defective mutant growth rescue, CellTiterGlo 48 h. Potency, µM (series often up to 46.1 µM), most hits filed as activators. 0.23% of 320,000 active. AID 485298; further: nearly all actives have a fitted effect of over 45% in size
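Yeast fusion mutant, YPEG (non-fermentable carbon), compound, 48 h at 37C non-permissive; CellTiterGlo added, 10 min RT, luminescence read. Rescued growth = division inhibition.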
BRCA1 expr up – increases BRCA1 expression; MCF7-BRCA1-FFLuc reporter, luminescence, 48 h; response scale: scaled: vehicle 0%, 10 µM genistein 100%; Potency, µM (titrated, usually from 46.1 µM), actives largely listed as activators; 1.1% of 380,000 active; AID 624202; further: nearly all actives have a fitted effect of over 80% in size
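Compounds are tested at multiple concentrations on MCF7 BRCA1-luciferase reporter cells seeded at 2000 per well; after 48 h, a single luminescence end-point is taken and curves fitted to the normalized data.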
Of the large screens only hits and unclear results are named; the others gave an inactive call; ! = not confirmed by another sample. A selection: hits, their analogues and other compounds. The true share with any hit is near 1.3%. Unless noted, the call rests on the fitted dose curve; in most records, active means well fitted curve in the direction sought with a large enough effect; inconclusive means small, poorly fitted or top-dose-only effect, or another doubt; inactive means no such curve, though single readings can be large; an effect the other way counts as inactive or inconclusive.

Cc1ccc(OCc2cc(C(=O)NCCc3cccnc3)no2)cc1C	Chronic BCR inh inconclusive, BRCA1 expr up 11µM
CC(=O)N1CCOc2cc(S(=O)(=O)NCc3ccc(C)cc3)c(Cl)cc21	none (no result: IL2 activator, Chronic BCR inh, TCR activator, Mito fusion act)
Cc1ccc(CN(Cc2cc3cc(C)ccc3[nH]c2=O)Cc2nnnn2Cc2ccccc2)cc1	none (no result: IL2 activator, PTHR1 agonist, Chronic BCR inh, TCR activator, Mito fusion act)
CCN1CCc2c(sc(NC(=O)c3ccc(S(=O)(=O)N(C)c4ccccc4)cc3)c2C(=O)NC)C1	none
Cc1ccc(NC(=O)Nc2c[nH]c(=O)[nH]c2=O)c(Cl)c1	none (no result: IL2 activator, Chronic BCR inh, TCR activator, Mito fusion act, BRCA1 expr up)
Cc1ccc(NC(=O)CN2CCCCCC2)c(Br)c1	Chronic BCR inh inconclusive, BRCA1 expr up 11.2µM
N#Cc1ccccc1NC(=O)c1ccc2c(Cl)c3c(nc2c1)CCCC3	BRCA1 expr up 6.3µM
O=C(Nc1ccc(Cl)cc1)C1C2CCCCC21 (stereo not drawn)	BRCA1 expr up 2.2µM (no result: TCR activator)
CCOc1ccc(N2CC(C(=O)NCC(=O)Nc3ccc(F)c(F)c3F)CC2=O)cc1 (stereo not drawn)	none
COC(=O)Cn1c(=NC(=O)c2cccc(OC)c2)sc2cc(OC)ccc21	Chronic BCR inh inconclusive, BRCA1 expr up 10µM
Cn1c(SCc2ccccc2F)nc2cccnc21	BRCA1 expr up 6.3µM
O=C(O)c1ccc(-c2ccc(Cl)cc2Cl)o1	none
CCOc1ccc(-c2c(C#N)c(N)nc3sc(C(=O)c4ccccc4)c(N)c23)cc1	IL2 activator 125
CCOC(=O)N1CCN(c2nc3ccccc3n3cnnc23)CC1	Mito fusion act 25µM
CSCCC(NC(=O)c1ccco1)C(=O)NC1CCC(C)CC1 (stereo not drawn)	BRCA1 expr up 3.5µM (no result: Mito fusion act)
CCc1ccc(N=c2c([N+](=O)[O-])nn(-c3ccccc3)n2O)cc1	Mito fusion act 18µM
COc1ccc2oc(C(=O)c3ccccc3)c(N)c2c1	none (no result: TCR activator)
CCOc1ccccc1N1CCN(CC(=O)NCCc2ccc(S(N)(=O)=O)cc2)CC1	none
COc1ccc(NC(=O)Nc2ccc(Br)c(C)c2)cc1	Chronic BCR inh inconclusive, BRCA1 expr up 11µM
Cc1ccccc1NC(=O)c1nc(SCc2ccccc2F)ncc1Cl	none (no result: IL2 activator, PTHR1 agonist, Chronic BCR inh, TCR activator, Mito fusion act)
N#Cc1ccccc1NC(=O)c1cc(=O)c2ccccc2o1	BRCA1 expr up 8.9µM
COc1ccc2cc(C3=CCCCC3)ncc2c1	Chronic BCR inh inconclusive, BRCA1 expr up 2.8µM
CCc1ccc(NC(=O)N2CCCCCC2)cc1	BRCA1 expr up 7.1µM
COc1ccc(CN(Cc2ccccc2)C(=O)C2CC2)cc1COc1ccc(NC(C)=O)cc1	none (no result: IL2 activator, PTHR1 agonist, Chronic BCR inh, TCR activator, Mito fusion act)
COc1ccc(-c2csc(N3CCSCC3)n2)cc1	Chronic BCR inh inconclusive, BRCA1 expr up inconclusive
CCCN1CNc2c(c(=O)[nH]c(=S)n2CCc2ccsc2)C1	none (no result: IL2 activator, PTHR1 agonist, Chronic BCR inh, TCR activator, Mito fusion act)
Cc1ccc2nc(-c3ccccc3)c(Cc3ccsc3)n2c1	none (no result: Chronic BCR inh, TCR activator, Mito fusion act)
COc1cccc(NC(=O)NCc2ccccc2Cl)c1	BRCA1 expr up 13µM (no result: Chronic BCR inh, Mito fusion act)
Cc1ccc2c(CN3CC(C)CC(C)C3)cc(=O)oc2c1 (stereo not drawn)	none
Cn1ccnc1SCC(=O)Nc1ccc(Oc2ccccc2)cc1	Chronic BCR inh inconclusive, BRCA1 expr up 10µM
O=C(Nc1cccc(F)c1)Nc1ccc2c(c1)CCC2	BRCA1 expr up 2µM
Cc1ccccc1N=Cc1c(O)n(-c2nccs2)c(=O)c2ccccc12	Mito fusion act inconclusive
COCc1nnc(NC(=O)c2cccc(NC(=O)C(C)C)c2)s1	BRCA1 expr up inconclusive
COc1ccc(C(=O)NCCn2ccc3ccccc32)c(OC)c1	Chronic BCR inh inconclusive, BRCA1 expr up 7.9µM
CCOC(=O)c1c(NC(=O)CC2Nc3ccccc3NC2=O)sc(C)c1C (stereo not drawn)	IL2 activator 158
COC(=O)c1sc(NC(=O)COc2ccccc2)nc1C	Chronic BCR inh inconclusive, BRCA1 expr up 7.9µM
Cc1cc(C)cc(C(O)c2ncc(-c3ccc(Cl)cc3)[nH]2)c1 (stereo not drawn)	none (no result: Chronic BCR inh, TCR activator, Mito fusion act)
Cc1ccc(-n2c(-c3ccccc3)nsc2=NC#N)cc1	none (no result: IL2 activator, PTHR1 agonist, Chronic BCR inh, TCR activator, Mito fusion act)
Cc1cc(N/N=C/c2ccccc2)nc(N)n1	Chronic BCR inh inconclusive, BRCA1 expr up 13µM
CCn1nc(C(=O)OCC(=O)NCC(C)C)c2ccccc2c1=O	none
CCN(CC)CC(=O)c1c(C)n(C)c2ccc(OC)cc12	none (no result: IL2 activator, PTHR1 agonist, Chronic BCR inh, TCR activator, Mito fusion act)
O=C(Cc1c(F)cccc1Cl)Nc1nc2ccccc2s1	Chronic BCR inh inconclusive, BRCA1 expr up 8.9µM
O=C(Nc1ccc(Cl)cc1)OCc1ccccn1	Chronic BCR inh inconclusive, BRCA1 expr up 3.5µM
O=C(NCc1cccs1)Nc1ccc(Cl)cc1	Chronic BCR inh inconclusive, BRCA1 expr up 10µM
Fc1cccc(CSc2nc3ccncc3[nH]2)c1	BRCA1 expr up inconclusive
CCOC(=O)C1CCCN(C(=O)CCc2nnc(-c3ccc(C(C)=O)s3)o2)C1 (stereo not drawn)	BRCA1 expr up 13µM
C=C1C=C(C(F)F)n2ncc(C(=O)NCc3ccccc3OC)c2N1	none (no result: IL2 activator, PTHR1 agonist, Chronic BCR inh, TCR activator, Mito fusion act)
O=C(NCc1ccco1)c1cc([N+](=O)[O-])ccc1N1CCCCC1	none
COc1ccc(-c2csc(N3CCOCC3)n2)cc1OC	Chronic BCR inh inconclusive, BRCA1 expr up 14µM
O=C(Nc1ccc(F)cc1)Nc1ccc2c(c1)CCC2	BRCA1 expr up inconclusive
Cc1ccc(-c2noc(-c3cc4ccccc4oc3=O)n2)cc1	Chronic BCR inh inconclusive
